PubChem BioAssay (Tox21)
“And” between values parts separate entries of the source, which are not always exact repeats. Equal entries are not always repeated. Inconclusive results are not listed. Entries that show only a call come without a potency. The source made the active and inactive calls. The call rests on the fitted dose curve; in most records, active means well fitted activation curve with a large enough effect in the repeat runs; inconclusive means weak or mixed curves; inactive means flat fitted curve, though single readings scatter.

assay: A CellTox Green Cytotoxicity Assay to monitor cytotoxicity in HepG2 cells - 24 hour (AID 1224878); settings: CellTox Green fluorescence; series mostly up to 76.8 µM; further: nearly all actives have a fitted effect of over 45% in size
Source text: National Center for Advancing Translational Sciences [NCATS]
NIH Chemical Genomics Center [NCGC]
U.S. Environmental Protection Agency [EPA]
National Institutes of Environmental Health Sciences [NIEHS]
National Toxicology Program [NTP]
Cell-based models are critical for drug discovery. Determining the natural cytotoxic effects resulting from test compounds is an essential research activity. A CellTox Green Cytotoxicity Assay to monitor cytotoxicity in real time of continues cell culture during 40 hours of the compound treatment was used to screen Tox21 10K library compounds in HepG2 cells. CellTox Green Cytotoxicity Assay is a nonlytic, homogeneous, biofluorescent method to measure cytotoxicity in cell culture after experimental manipulation. The assay system uses a proprietary asymmetric cyanine dye that is excluded from viable cells but preferentially stains the dead cell's DNA. […] Viable cells produce no appreciable increases in fluorescence. Therefore, the fluorescence signal produced by the binding interaction with dead cell DNA is proportional to cytotoxicity.
The mixture of HepG2 cell suspension and reagents were dispensed at 600cells/6 ul/well in 1536-well tissue culture treated black solid bottom plates using a Multidrop dispenser. After the assay plates were incubated at a 37 C/5% CO2 incubator for 5 hours, 23 nL of compounds dissolved in DMSO, positive and negative controls was transferred to the assay plate by a pintool work station. The plates were incubated at 37 C for 40 hours. The fluorescence intensity were measured at 0h, 8h, 16h, 24h, 32h and 40h time points using ViewLux plate reader during compound treatment.
Potency means the concentration at half of the fitted maximal effect.

SMILES	Potency
NC(=O)NS(=O)(=O)c1ccc(N)cc1	inactive
CCCCCCCCNC(C)C(O)c1ccc(SC(C)C)cc1 (stereo not given)	16.9 µM (active)
c1cc(C(c2ccc(OCC3CO3)cc2)c2ccc(OCC3CO3)cc2)ccc1OCC1CO1 (stereo not given)	inactive
CCOC(=O)/C=C(C)/C=C/C=C(C)/C=C/c1c(C)cc(OC)c(C)c1C	inactive
Oc1cccc2cc3cccc(O)c3c(O)c12	inactive
CCN(C(=O)c1cc(C)cc(OC[C@H](C)Nc2ccncc2)c1)C(C)C	inactive
C[C@@H](NCCCc1cccc(C(F)(F)F)c1)c1cccc2ccccc12	16.9 µM (active)
NNc1nc(-c2ccc([N+](=O)[O-])cc2)cs1	inactive
Cc1cc(O)c(C(C)(C)C)cc1Sc1cc(C(C)(C)C)c(O)cc1C	54.8 µM (active)
O=[N+]([O-])c1cc([N+](=O)[O-])c2ccc(S(=O)(=O)O)cc2c1O	inactive
COc1ccc(CN2CCN(C(c3ccc(F)cc3)c3ccc(F)cc3)CC2)c(OC)c1OC	inactive
CCC(Cl)C(Cl)C(Cl)CC(Cl)C(Cl)C(C)Cl (stereo not given)	inactive
O=C1C=CC(=O)N1c1ccc(Cc2ccc(N3C(=O)C=CC3=O)cc2)cc1	11 µM (active)
Nc1c(Cl)cc(Cl)cc1Cl	inactive
N#CSc1ccc(N)c([N+](=O)[O-])c1	inactive
C[n+]1cc2c3c(ccc2c2ccc4cc5c(cc4c21)OCO5)OCO3	0.522 µM (active)
CC/C(=C(\c1ccc(O)cc1)c1ccc(OCCN(C)C)cc1)c1ccccc1	55.1 µM (active)
COC(=O)C1=C(C)NC(C)=C(C(=O)OCC(C)C)C1c1ccccc1[N+](=O)[O-] (stereo not given)	inactive
CSc1ccc(/C=C2/C(C)=C(CC(=O)O)c3cc(F)ccc32)cc1	inactive
CCC1OCC(COc2ccc(Oc3ccccc3)cc2)O1 (stereo not given)	inactive

SMILES	Potency
CN(C)[C@@H]1C(=O)C(C(N)=O)=C(O)[C@@]2(O)C(=O)C3=C(O)c4c(O)cccc4C[C@H]3C[C@@H]12	inactive
CCCCCCCCn1sc(Cl)c(Cl)c1=O	11 µM (active)
CCCCCCCC/C=C/CCCCCCCC1=NCCN1CCO	13.8 µM (active)
Cc1ccc(-n2nc(C(C)(C)C)cc2NC(=O)Nc2ccc(OCCN3CCOCC3)c3ccccc23)cc1	inactive
CCCCCCCCCCCCc1ccc(O)cc1	13.8 µM (active)
CCCCCCCCCCn1cc[n+](CCCCCCCCCC)c1C	17.4 µM (active)
O=C(O)c1ccc(Cl)c(Cl)c1	inactive
CCCCCCCC(=O)[O-].CCCCCCCC(=O)[O-].[Zn+2]	inactive
COc1cccc(N)c1	inactive
COc1cccc2c1C(=O)c1c(O)c3c(c(O)c1C2=O)C[C@@](O)(C(=O)CO)C[C@@H]3O[C@H]1C[C@H](N)[C@H](O[C@@H]2CCCCO2)[C@H](C)O1	9.52 µM (active)
CCN(CC)CCNC(=O)c1c(C)[nH]c(/C=C2\C(=O)Nc3ccc(F)cc32)c1C	19 µM (active)
O=S1(=O)CC(Cl)(Cl)C(Cl)(Cl)C1	9.77 µM (active)
CNC(=O)c1ccccc1	inactive
N#CC1(c2ccc(F)cc2)CCC(=O)CC1	inactive
CCN(Cc1cccnc1)C(=O)c1cccc(Cl)c1[C@]1(C)C(=O)N(Cc2ccc(OC)cc2OC)c2ccc(Cl)cc21	inactive
CCCCCCOC(=O)c1ccc(O)cc1	43.7 µM (active) and 9.77 µM (active)
OCCN1CCN(CC/C=C2/c3ccccc3Sc3ccc(C(F)(F)F)cc32)CC1	16.9 µM (active)
COC(=O)C1=C(C)NC(C)=C(C(=O)OCCc2ccc(N3CCN(C(c4ccccc4)c4ccccc4)CC3)cc2)C1c1cccc([N+](=O)[O-])c1 (stereo not given)	inactive
O=C1c2ccccc2Cc2ccccc21	inactive
CCCCCCCCCOC(=O)c1ccc(O)cc1	48.3 µM (active)
